Laboratory results taken from the supplement of paper PMC8728848.
This is one part of a sample in which the strongest signals are shown more often than they occur.

Experiments:
Test in all cases: glycan array binding signal (z-score within array); higher = stronger binding
Settings in all cases: glycan notation: IUPAC condensed, linker removed
[1] = target: GlcNAc(b1-3)Gal(b1-4)GlcNAc(b1-3)Gal(b1-4)GlcNAc(b1-2)[GlcNAc(b1-3)Gal(b1-4)GlcNAc(b1-3)Gal(b1-4)GlcNAc(b1-6)]Man(a1-6)[GlcNAc(b1-3)Gal(b1-4)GlcNAc(b1-3)Gal(b1-4)GlcNAc(b1-2)Man(a1-3)]Man(b1-4)GlcNAc(b1-4)[Fuc(a1-6)]GlcNAc
Outline: (§1)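 Glycan array data came from 3228 arrays in the Consortium for Functional Glycomics database, and only arrays with an available protein sequence were kept. Glycan names were put into IUPAC-condensed notation, and columns mapping to the same glycan were averaged. The binding signal is a within-array Z-score, averaged across arrays of one protein sequence run at different concentrations or buffers and across linkers. A negative Z-score can be read as non-binding.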

[2] = target: GlcNAc(b1-3)Gal(b1-4)GlcNAc(b1-3)Gal(b1-4)GlcNAc(b1-3)Gal(b1-4)GlcNAc(b1-2)Man(a1-3)[GlcNAc(b1-3)Gal(b1-4)GlcNAc(b1-3)Gal(b1-4)GlcNAc(b1-3)Gal(b1-4)GlcNAc(b1-2)Man(a1-6)]Man(b1-4)GlcNAc(b1-4)GlcNAc
Outline: as §1

[3] = target: GlcNAc(b1-3)Gal(b1-4)GlcNAc(b1-3)Gal(b1-4)GlcNAc(b1-3)Gal(b1-4)GlcNAc(b1-2)[GlcNAc(b1-3)Gal(b1-4)GlcNAc(b1-3)Gal(b1-4)GlcNAc(b1-3)Gal(b1-4)GlcNAc(b1-6)]Man(a1-6)[GlcNAc(b1-3)Gal(b1-4)GlcNAc(b1-3)Gal(b1-4)GlcNAc(b1-3)Gal(b1-4)GlcNAc(b1-2)Man(a1-3)]Man(b1-4)GlcNAc(b1-4)[Fuc(a1-6)]GlcNAc
Outline: as §1

[4] = target: GlcNAc(b1-3)Gal(b1-4)GlcNAc(b1-3)Gal(b1-4)GlcNAc(b1-3)Gal(b1-4)GlcNAc(b1-3)Gal(b1-4)GlcNAc(b1-2)[GlcNAc(b1-3)Gal(b1-4)GlcNAc(b1-3)Gal(b1-4)GlcNAc(b1-3)Gal(b1-4)GlcNAc(b1-3)Gal(b1-4)GlcNAc(b1-6)]Man(a1-6)[GlcNAc(b1-3)Gal(b1-4)GlcNAc(b1-3)Gal(b1-4)GlcNAc(b1-3)Gal(b1-4)GlcNAc(b1-3)Gal(b1-4)GlcNAc(b1-2)Man(a1-3)]Man(b1-4)GlcNAc(b1-4)[Fuc(a1-6)]GlcNAc
Outline: as §1

[5] = target: GlcNAc(b1-3)Gal(b1-4)GlcNAc(b1-3)Gal(b1-4)GlcNAc(b1-3)GalNAc
Outline: as §1

[6] = target: GlcNAc(b1-3)Gal(b1-4)GlcNAc(b1-6)[GlcNAc(b1-3)Gal(b1-3)]GalNAc
Outline: as §1

[7] = target: GlcNAc(b1-4)GlcNAc(b1-4)GlcNAc(b1-4)GlcNAc(b1-4)GlcNAc
Outline: as §1

[8] = target: GlcNAc6S(b1-3)Gal(b1-4)GlcNAc
Outline: as §1

[9] = target: Man(a1-2)Man(a1-2)Man(a1-6)[Man(a1-3)]Man
Outline: as §1

Man(b1-4)GlcNAc = target: Man(b1-4)GlcNAc
Outline: as §1

[10] = target: Neu5Ac(a2-3)Gal(b1-3)GalNAc(b1-4)[Neu5Ac(a2-3)]Gal(b1-4)Glc
Outline: as §1

[11] = target: Neu5Ac(a2-3)Gal(b1-3)[GlcNAc(b1-6)]GalNAc
Outline: as §1

[12] = target: Neu5Ac(a2-3)Gal(b1-3)[Neu5Ac(a2-6)]GalNAc
Outline: as §1

[13] = target: Neu5Ac(a2-3)Gal(b1-3)]Neu5Ac(a2-3)Gal(b1-4)]GlcNAc
Outline: as §1

[14] = target: Neu5Ac(a2-3)Gal(b1-4)GlcNAc(b1-2)Man
Outline: as §1

[15] = target: Neu5Ac(a2-3)Gal(b1-4)GlcNAc(b1-2)Man(a1-3)[Neu5Ac(a2-3)Gal(b1-4)GlcNAc(b1-2)Man(a1-6)]Man(b1-4)GlcNAc(b1-4)[Fuc(a1-6)]GlcNAc
Outline: as §1

[16] = target: Neu5Ac(a2-3)Gal(b1-4)GlcNAc(b1-2)Man(a1-3)[Neu5Ac(a2-6)Gal(b1-4)GlcNAc(b1-2)Man(a1-6)]Man(b1-4)GlcNAc(b1-4)GlcNAc
Outline: as §1

[17] = target: Neu5Ac(a2-3)Gal(b1-4)GlcNAc(b1-2)[Neu5Ac(a2-3)Gal(b1-4)GlcNAc(b1-6)]Man(a1-6)[Neu5Ac(a2-3)Gal(b1-4)GlcNAc(b1-2)Man(a1-3)][GlcNAc(b1-4)]Man(b1-4)GlcNAc(b1-4)GlcNAc
Outline: as §1

[18] = target: Neu5Ac(a2-3)Gal(b1-4)GlcNAc(b1-3)Gal(b1-4)[Fuc(a1-3)]GlcNAc
Outline: as §1

Neu5Ac(a2-6)Gal = target: Neu5Ac(a2-6)Gal
Outline: as §1

[19] = target: Neu5Ac(a2-6)Gal(b1-4)GlcNAc(b1-2)Man(a1-3)[Gal(b1-4)GlcNAc(b1-2)Man(a1-6)]Man(b1-4)GlcNAc(b1-4)GlcNAc
Outline: as §1

[20] = target: Neu5Ac(a2-6)Gal(b1-4)GlcNAc(b1-3)Gal(b1-4)[Fuc(a1-3)]GlcNAc(b1-3)Gal(b1-4)[Fuc(a1-3)]GlcNAc
Outline: as §1

[21] = target: Neu5Ac(a2-6)Gal(b1-4)GlcNAc6S
Outline: as §1

[22] = target: Neu5Ac(a2-8)Neu5Ac(a2-3)Gal(b1-3)GalNAc(b1-4)[Neu5Ac(a2-3)]Gal(b1-4)Glc
Outline: as §1

B1: Pwp4 (Candida glabrata) (protein)
chain: MGSSHHHHHHSSGLVPRGSHMASVGNPITVSNVCSFPKNWHRTAGFRALTARLGIGIQSDSYKELLNYPGTFQLTTQQSSTTKPNFQISGLVGNIYGLTIVPSYLLVELTGYFVPPVSGEYTFSLEGSDDAAIIFIANPSTFKCGHVEDWPTAYDNDVTVTESIHATRTIYMIEGVAYPIRIAYYNGLSLGKLQASFTDPEGVKRVDWNGYIWRYDSCDTCSYV
glycan array binding signal (z-score) [1]: 4.62
glycan array binding signal (z-score) [2]: 1.16
glycan array binding signal (z-score) [3]: 5.36
glycan array binding signal (z-score) [4]: 4.3
glycan array binding signal (z-score) [5]: -0.617
glycan array binding signal (z-score) [6]: -0.359
glycan array binding signal (z-score) [7]: -0.442
glycan array binding signal (z-score) [8]: -0.195
glycan array binding signal (z-score) [9]: -0.597
glycan array binding signal (z-score) (Man(b1-4)GlcNAc): -0.403
glycan array binding signal (z-score) [10]: -0.275
glycan array binding signal (z-score) [11]: 3.89
glycan array binding signal (z-score) [12]: -0.221
glycan array binding signal (z-score) [13]: -0.455
glycan array binding signal (z-score) [14]: -0.174
glycan array binding signal (z-score) [15]: 1.34
glycan array binding signal (z-score) [16]: 0.37
glycan array binding signal (z-score) [17]: 9.42
glycan array binding signal (z-score) [18]: -0.414
glycan array binding signal (z-score) (Neu5Ac(a2-6)Gal): 0.575
glycan array binding signal (z-score) [19]: 1.01
glycan array binding signal (z-score) [20]: -0.388
glycan array binding signal (z-score) [21]: -0.336
glycan array binding signal (z-score) [22]: -0.601
